Cav3 T inh: human Cav3.2 channel inhibition, primary screen; O95180; Cav3.2-expressing cells, Fluo-4 calcium fluorescence FDSS; hits give low values; B-score at 10 µM; hit rate 4% among 100,000; AID 449739;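 active means single-dose well whose peak fluorescence ratio is a statistical outlier from its plate by either plate-standardised score or position-corrected B-score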
CYP2C9 act: activators of human CYP2C9; P11712; recombinant CYP2C9, luciferin-H conversion, luminescence; hits give high values; factor 1 = untreated enzyme, 0 = blocked; activation factor at 5 µM; hit rate 1.4% among 96,000;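 active means activation factor of 2 or more for CYP2C9 at a 5 µM dose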
Target sequence (P11712 whole entry, looked up): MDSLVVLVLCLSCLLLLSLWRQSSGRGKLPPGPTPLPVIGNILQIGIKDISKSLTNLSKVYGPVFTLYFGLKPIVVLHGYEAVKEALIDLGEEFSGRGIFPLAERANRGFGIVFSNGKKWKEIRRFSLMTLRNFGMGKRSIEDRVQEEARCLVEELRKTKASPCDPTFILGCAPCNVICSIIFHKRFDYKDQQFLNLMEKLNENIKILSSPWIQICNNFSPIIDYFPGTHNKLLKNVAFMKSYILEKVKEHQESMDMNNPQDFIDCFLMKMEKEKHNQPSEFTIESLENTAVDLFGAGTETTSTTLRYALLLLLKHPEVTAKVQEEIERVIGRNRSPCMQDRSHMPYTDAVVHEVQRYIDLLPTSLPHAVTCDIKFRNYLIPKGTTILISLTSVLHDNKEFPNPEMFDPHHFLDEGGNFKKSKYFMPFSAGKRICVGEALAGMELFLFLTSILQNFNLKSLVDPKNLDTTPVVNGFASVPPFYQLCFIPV
CYP2C9 inh: human CYP2C9 inhibition; inhibition, % at 5 µM; hit rate 20% among 96,000; CYP2C9 Supersomes, luciferin-H conversion, luminescence;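 active means blocking of liver enzyme CYP2C9 beyond about 50% at 5 µM, limit read from the data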
CYP2C19 act: increases human CYP2C19 enzyme activity | P33261 | recombinant CYP2C19, luciferin-H EGE luminescence; hits give high values; 0 = fully inhibited enzyme, 1 = untreated enzyme | activation factor at 5 µM | 96,000 tested, under 10 active;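 active means activation factor of at least 2 at 5 µM in the primary screen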
CYP2C19 inhib: human CYP2C19 inhibition. P33261. CYP2C19 Supersomes, luciferin-H EGE luminescence, 30 min. inhibition, % at 5 µM. hit rate 21% among 96,000. AID 778;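 active means CYP2C19 inhibition above a set limit at 5 µM in the primary screen, cut at about 50% in these data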
A number is an active result; - = inactive; . = no result shown. Compounds with a hit are over-represented: about 27% of the library has one in this group of screens.

SMILES	Cav3 T inh	CYP2C9 act	CYP2C9 inh	CYP2C19 act	CYP2C19 inhib
NCCCC[C@H]1CN=C(N)N1CCC12CC3CC(CC(C3)C1)C2	-	.	.	.	.
CCOC(=O)c1oc2ccc(S(=O)(=O)Nc3ccc4c(c3)n(C)c(=O)n4C)cc2c1C	-	-	94.0	-	79.3
CCCCN1C(=O)c2ccc(C(=O)Nc3cccc(C)c3C)cc2C1=O	-	-	-	-	-
CCOc1cc(CNc2ccc3c(c2)OCCO3)cc(Br)c1OC	-	-	84	-	94
Cc1ccc2c(c1)c1c(n2CC(O)CNC(CO)(CO)CO)CCCC1 (stereo unspecified)	-	-	-	-	-
Cc1ccccc1P(=O)(CO)c1ccccc1C	-	-	-	-	-
CC1CC(C(F)(F)C(F)(F)F)n2nc(C(=O)O)cc2N1 (stereo unspecified)	.	-	-	-	-
Cc1nc2cc(N3CCN(C)CC3)c(NC(=O)Cc3ccccc3)cc2c(=O)n1Cc1ccccc1	-7.3	-	67	-	67
Cc1[nH]nc2c1/C(=N\O)CC(C)(C)C2	-	-	-	-	51.0
CCOC(=O)c1sc(C)c2c(=O)n(CCCN3CCOCC3)cnc12	-	-	-	-	-
CC(C)Oc1ccc(C2c3c(oc4ccccc4c3=O)C(=O)N2CCCN2CCOCC2)cc1 (stereo unspecified)	-	-	51.3	-	-
O=C(c1ccco1)N1C(=O)c2cccc3cccc1c23	-	3.8	-	-	-
CCN(CC)C(=O)c1cnn(-c2ccccc2)c1NC(=O)c1ccccc1F	-	.	.	.	.
COc1ccc(NC(=O)CCOc2ccccc2)c(OC)c1	-	-	-	-	73
COc1ccc(C(=O)NC2(C(F)(F)F)C(=O)N(Cc3ccco3)C3=C2C(=O)CC(C)(C)C3)cc1OC (stereo unspecified)	-	-	-	-	-
Cc1ccc(S(=O)(=O)NC(C)CCc2ccccc2)cc1 (stereo unspecified)	-4.1	-	-	-	-
O=C(CSc1nc2ccccc2c(=O)n1Cc1ccco1)c1ccccc1	-	-	72	-	-
O=C(C(Cc1ccccc1)NS(=O)(=O)c1cccc2cccnc12)N1CCc2ccccc21 (stereo unspecified)	-	-	-	-	-
CN(CC(=O)Nc1cccnc1)S(=O)(=O)c1ccccc1	-	-	-	-	-
C=CCC1(O)C(=O)Nc2ccccc21 (stereo unspecified)	-	-	-	-	-
CSc1nsc(SCC(=O)Nc2ccc3c(c2)OCCO3)n1	.	-	82.1	-	88.5
O=C(COC(=O)c1ccccc1NC(=O)c1ccccc1)c1ccc([N+](=O)[O-])cc1	-	-	70	-	63
CCCc1n[nH]c2c1/C(=N/O)CC(c1ccccc1)C2 (stereo unspecified)	-	-	-	-	77.2
COc1ccc(CNC(=O)CSc2nc(-c3ccccc3)cc(-c3cccs3)c2C#N)cc1	-	-	69	-	-
CC(C)C(NS(=O)(=O)c1ccc2c(c1)OCCO2)C(=O)NCCc1ccccn1 (stereo unspecified)	-	-	-	-	-
SMILES	Cav3 T inh	CYP2C9 act	CYP2C9 inh	CYP2C19 act	CYP2C19 inhib
COc1ccc(Cc2nnc3n2N=C(c2cc4ccccc4o2)CS3)cc1OC	-	.	.	.	.
O=C(c1ccccc1)N1CCn2c(nc3ccccc32)C1	-	-	-	-	-
Cc1cccc(-c2nc3c(c(SCC(N)=O)n2)CCCC3)c1	-	.	.	.	.
COc1ccc(C(c2nnnn2CC2CCCO2)N2CCC(C(N)=O)CC2)cc1 (stereo unspecified)	-	.	.	.	.
CCn1nccc1C(=O)Nc1ccc(Cl)cn1	-	-	-	-	59
COc1cccc(-n2ccnc2SCC(=O)NCc2ccccc2)c1	.	-	-	-	95.5
O=C(CCCC(=O)N1CCCc2ccccc21)N1CCCc2ccccc21	-	-	-	-	94.7
Cc1ccc(-c2csc(NC(=O)c3ccno3)n2)cc1	-	-	70	-	-
Cc1cc(OCc2nn[nH]n2)c2c(C)c(Cc3ccccc3)c(=O)oc2c1	-	-	98	-	80
CCOc1ccc(C(C)NC(=O)CCC(=O)O)cc1 (stereo unspecified)	-	-	-	-	-
CCOC(=O)c1[nH]nc(-c2cc(CC)c(O)cc2O)c1-c1cscn1	-	-	-	-	-
Nc1nnc(-c2ccccc2)c(-c2ccccc2)n1	-	-	-	-	-
COc1ccc(NC(=O)CCNS(=O)(=O)c2ccc3c(c2)CCC(=O)N3)cc1	-	-	-	-	-
CCCCc1sc(-c2c(C#N)c(N)nc3c2CCCCC3)cc1[N+](=O)[O-]	-4.8	-	-	-	-
O=C(CSc1ncn[nH]1)Nc1ccc(Br)cc1F	-	-	-	-	82
Cc1ccccc1NC(=O)N1CCCC(c2nc(-c3ccc(F)cc3)no2)C1 (stereo unspecified)	-	-	70.3	-	53.6
C=CCOc1cccc(C2/C(=C(/O)c3ccc(F)cc3)C(=O)C(=O)N2CCN2CCOCC2)c1 (stereo unspecified)	-	-	-	-	-
COCCn1c(SCC(=O)Nc2ncc(Cl)c(C)c2Cl)nc2ccccc21	-	-	-	-	93
COc1ccc(CCNC(=O)c2cnccn2)cc1	-	-	-	-	53
COC(=O)[C@H](Cc1ccccc1)NC(=O)NCc1ccccc1OC	-	-	-	-	-
O=C(Nc1cccnc1)C1CCCN(S(=O)(=O)c2cccc3nsnc23)C1 (stereo unspecified)	-	-	69.6	-	68.7
Cn1c(SCC(=O)N2CCN(c3ccccc3)CC2)nnc1-c1cc2ccccc2o1	-	-	-	-	-
Cc1c(NCc2cc(Cl)cc(Cl)c2O)c(=O)n(-c2ccccc2)n1C	-	-	85.4	-	73.2
c1ccc(Cn2nnnc2C(c2ccccc2)N2CCN(c3nc4ccccc4s3)CC2)cc1 (stereo unspecified)	-	-	65	-	58
CCc1ccc(-c2nc(CN3CCCC(C(=O)NCCc4ccc(OC)c(OC)c4)C3)c(C)o2)cc1 (stereo unspecified)	-5.8	-	54	-	-
SMILES	Cav3 T inh	CYP2C9 act	CYP2C9 inh	CYP2C19 act	CYP2C19 inhib
O=C(NCc1ccccc1)C1=C[C@H](c2coc3ccccc3c2=O)C[C@H](OCCCCO)O1	-	.	.	.	.
COC(=O)C1=C(C)N(C)C(C)=C(C(=O)OC)C1c1ccsc1	-	-	91	-	68
CCC1CCc2c(sc3ncnc(N4CCOCC4)c23)C1 (stereo unspecified)	-	-	-	-	89
COc1ccc(-c2nc3c(c(=O)n(C)c(=O)n3C)n2CC2CC(c3ccccc3)=NO2)cc1OC (stereo unspecified)	3.4	.	.	.	.
O=C(CSc1nnc(SCC(=O)c2ccco2)s1)c1ccco1	.	-	-	-	-
Cc1ccc(C)c(OCC(O)CN2CCCCC2C)c1 (stereo unspecified)	-	-	-	-	52.7
Clc1ccc2[nH]cc(-c3nnnn3-c3ccccc3)c2c1	-	-	-	-	-
O=C(Nc1ccccn1)C1(c2ccccc2)CCCC1	-	-	59	-	81
Cc1ccc(Sc2nc(-c3ccccc3)nnc2C(F)(F)F)cc1	-	-	-	-	-
COC(=O)CS(=O)(=O)c1nnc([C@H](Cc2ccccc2)NC(=O)OC(C)(C)C)o1	-	-	77	-	84
CC(Sc1nc2ccccc2n1C)C(=O)NC(c1ccccc1)c1ccccc1 (stereo unspecified)	-9.34	.	.	.	.

Compound activity deposited in PubChem by several laboratories.
